This is part of a sample that, as a whole, favours compounds with a hit. Of some 79,000 tested, about 15% had one in any assay. Cut-off read from the data, not from the text of the source: active = growth inhibition above about 70%; inactive = the rest. Where a SMILES comes first, the peptide text is derived from it. The star is where a group is joined. Boc = CC(C)(C)OC(=O)*
Legend:
[1] = NCI Yeast Anticancer Drug Screen. Data for the rad50 strain (AID 155);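 note: 0% = growth of vehicle-only cultures of the same strain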; settings: S. cerevisiae rad50 strain growth inhibition; at 50.0 µM; active compounds read high
In short: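 Genetically altered yeast (DNA repair pathway); compound treatment; growth inhibition vs vehicle ctrl.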

[2] = NCI Yeast Anticancer Drug Screen. Data for the mec2-1 strain (AID 157); settings: S. cerevisiae mec2-1 strain, at 50.0 µM, active compounds read high
In short: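 Cells of the genetically defined mec2-1 yeast strain are incubated with test compound. Inhibition of growth is calculated against vehicle-treated controls.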

[3] = NCI Yeast Anticancer Drug Screen. Data for the sgs1 mgt1 strain (AID 161);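 note: 0% = growth of cultures given vehicle only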; settings: S. cerevisiae sgs1 mgt1 strain, at 50.0 µM, active compounds read high
In short: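 Inhibition of yeast growth, normalised to vehicle-treated controls, is reported for a strain bearing genetic alterations in DNA damage repair.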

[4] = NCI Yeast Anticancer Drug Screen. Data for the cln2 rad14 strain (AID 165);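 note: 0% = growth equal to vehicle treated cultures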; settings: S. cerevisiae cln2 rad14 strain, at 50.0 µM, active compounds read high
In short: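 The screen exposed genetically defined yeast (cln2 rad14) to test compounds and scored growth inhibition relative to vehicle-treated controls.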

[5] = NCI Yeast Anticancer Drug Screen. Data for the bub3 strain (AID 167); settings: S. cerevisiae bub3 mutant strain, at 50.0 µM, active compounds read high
In short: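 Yeast carrying a defined mutation is treated with each compound, and growth is compared with that of vehicle-exposed cells to give inhibition.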

[6] = NCI Yeast Anticancer Drug Screen. Data for the mlh1 rad18 strain (AID 175); settings: S. cerevisiae mlh1 rad18 strain growth inhibition; at 50.0 µM; active compounds read high
In short: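 Compound-treated yeast growth, normalised to vehicle controls. Strain bears defined DNA repair mutations.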

Measured: growth inhibition

CCOC(=O)C(N=Cc1ccc([N+](=O)[O-])cc1)C(O)c1ccc([N+](=O)[O-])cc1 (stereo unspecified)
inactive: [1] 9.55% | [2] 5.15% | [3] 1.8% | [4] 14.9% | [5] 2.2% | [6] 7.75%

O=C1Cc2nc3ccccc3nc2CC(=O)c2ccccc21
inactive: [1] 4.9% | [2] 10.9% | [3] 9.35% | [4] -19.9% | [5] -12.1% | [6] 13.3%

Cc1ccc(S(=O)(=O)N2CCN(C=S)CC2)cc1
inactive: [1] 22.4% | [2] -30.8% | [3] 14.2% | [4] 3.9% | [5] 23.2% | [6] 26.9%

O=C(O)C1CCCN1/N=C/c1cccc([N+](=O)[O-])c1 (stereo unspecified)
inactive: [1] -11.1% | [2] -1.3% | [3] 9.1% | [4] -5.4% | [5] 24.6% | [6] -11.3%

CN(C(=O)c1ccc(C(=N)N)cc1)c1ccccc1
inactive: [1] -8.3% | [2] -7.3% | [3] -5.1% | [4] -12.8% | [5] -0.05% | [6] -8.95%

CCNC(=O)NC(=O)C(C)(C)Oc1ccc(Cl)cc1
inactive: [1] -8.4% | [2] 10.4% | [3] 7.4% | [4] 12.5% | [5] 12.4% | [6] 18.8%

O=C(CI)Nc1ccc2oc(=O)c(C(=O)O)cc2c1
inactive: [1] -7% | [2] -6.05% | [3] 4.85% | [4] -64.4% | [5] -2.9% | [6] -12.8%

COc1ccc(C(=O)C(c2ccccc2)c2ccccc2)cc1
inactive: [1] 6.65% | [2] 1.95% | [3] -13.2% | [4] 4.35% | [5] 9.25% | [6] 6%

CCCCc1ccc(N=Nc2ccccc2)cc1
inactive: [1] -9.35% | [2] -17.5% | [3] -15.6% | [4] -59% | [5] -6.05% | [6] -32.2%

CCN(CC)CCN(CCN(CC)CC)c1ccc2ccccc2c1
inactive: [1] 18.9% | [2] -12.8% | [3] 7.3% | [4] 5.05% | [5] 16.2% | [6] 32.5%

O=CNc1ccccc1-c1ccccc1
inactive: [1] -33.3% | [2] -15% | [3] -18% | [4] -17.1% | [5] -0.15% | [6] 2.55%

CC(=O)OC1CC(c2ccccc2)N(C)C(c2ccccc2)C1 (stereo unspecified)
inactive: [1] 6.85% | [2] -8% | [3] 2.55% | [4] -7.9% | [5] -3.15% | [6] 10.6%

C/C(=N/N(C)c1ccccc1)C(C)C
inactive: [1] 14.5% | [2] -6.75% | [3] 3.45% | [4] 1.6% | [5] 24.4% | [6] 10.7%

Cc1cccc(NC(C(=O)O)c2ccccc2)c1 (stereo unspecified)
inactive: [1] -13.8% | [2] 8.8% | [3] -12.8% | [4] -65.2% | [5] 26.1% | [6] 5.45%

COC(=O)CNC(=O)C(CC(C)C)NC(=O)C(CC(C)C)NC(=O)OC(C)(C)C (stereo not drawn) (Boc-Leu-Leu-Gly-OMe; configuration not given here)
inactive: [1] 42.2% | [2] 1.65% | [3] 32.1% | [4] 10.5% | [5] -0.6% | [6] 15.8%

CC(=O)N(c1ccc(NC(=O)c2ccc(N3C(=O)c4ccccc4C3=O)cc2[N+](=O)[O-])cc1)c1cc[n+](C)cc1
inactive: [1] -13.8% | [2] 2.3% | [3] -1% | [4] 9.35% | [5] -5.1% | [6] 3.75%

CCOC(=O)C(C(C)=O)C(c1ccc(N(C)C)cc1)c1ccc(N(C)C)cc1 (stereo unspecified)
inactive: [1] 4% | [2] -4.35% | [3] -6.6% | [4] -2.4% | [5] 3.95% | [6] -3.4%

CC1=C2CC[C@@]3(C)C(=CCC3O)C2(C)CCC1=O (stereo partly specified)
inactive: [1] -1.3% | [2] 11.9% | [3] -7.5% | [4] -34% | [5] -8.9% | [6] -7.6%

Nc1ccc2c(c1)C1Oc3ccccc3CC1CO2 (stereo unspecified)
inactive: [1] 33% | [2] 6.55% | [3] 20.1% | [4] 8.05% | [5] 12.8% | [6] 47.2%

c1ccc(C(N2CCNCC2)N2CCNCC2)cc1
inactive: [1] -2.05% | [2] 8% | [3] 10.1% | [4] -3.6% | [5] -9.3% | [6] 17%

NCCS/C=C\C(=O)OCc1ccc(Br)cc1
inactive: [1] 31.6% | [2] 4.4% | [3] 9.65% | [4] 6.45% | [5] 19.1% | [6] 54.1%

Cn1nc(NC(=O)c2cc(N)nn2C)cc1C(=O)Nc1ccc2cc(S(=O)(=O)O)cc(S(=O)(=O)O)c2c1
inactive: [1] -14.1% | [2] -16.7% | [3] -10.3% | [4] 7.65% | [5] 13.7% | [6] -3%

O=C(NN(C(=O)c1ccc([N+](=O)[O-])cc1)c1ccccc1)c1ccc([N+](=O)[O-])cc1
inactive: [1] 3.1% | [2] 14.2% | [3] 14.1% | [4] 21.4% | [5] 12.8% | [6] 13.2%

O=NNc1ccc(Sc2ccc(NN=O)nc2)cc1
inactive: [1] 4.65% | [2] -7.4% | [3] 8.45% | [4] 17% | [5] -3.15% | [6] 21.9%

CC(C)NCCC(O)c1cc2ccccc2o1 (stereo unspecified)
inactive: [1] -12.8% | [2] -4% | [3] -17.6% | [4] -7.1% | [5] -35.5% | [6] 5.15%

N#CC1(Nc2ccc(-c3ccc(NC4(C#N)CCCC4)cc3)cc2)CCCC1
inactive: [1] 40.8% | [2] -16.4% | [3] -36.5% | [4] -40.9% | [5] -2.55% | [6] 21.1%

O=S(=O)(c1ccc(Br)cc1)S(=O)(=O)c1ccc(Br)cc1
inactive: [1] -22.6% | [2] 0.7% | [3] -23.1% | [4] -13.9% | [5] 23.2% | [6] -16.1%

Cc1ccnc(C2=C(O)c3ccccc3C2=O)c1
inactive: [1] 20% | [2] 0.1% | [3] -9.75% | [4] 1.15% | [5] -2.8% | [6] 12.8%

COC(=O)C(Cc1nc2ccccc2[nH]c1=O)/C(=N\NC(C)(C)C)C(=O)Nc1c(C)cc(Br)cc1C (stereo unspecified)
inactive: [1] 17.2% | [2] -4.55% | [3] 5.9% | [4] -35.8% | [5] 3.7% | [6] -3%

CN1NC(c2ccc(Cl)cc2)=C(C#N)C(=O)CC1c1ccccc1 (stereo unspecified)
inactive: [1] 2.1% | [2] -7.95% | [3] -5.05% | [4] 10.5% | [5] -20.4% | [6] 2.35%

S=c1[nH]c2ccccc2n2cccc12
inactive: [1] 14.9% | [2] -7.15% | [3] 27.4% | [4] 12.8% | [5] -12.3% | [6] 19.2%

OCc1sccc1-n1cccc1
inactive: [1] -19.4% | [2] -47.5% | [3] -16.6% | [4] 5.75% | [5] -48.5% | [6] -28.6%

Cc1ccc(NC(=O)CN2CCCCC2)cc1
inactive: [1] -16.9% | [2] -7.65% | [3] -7% | [4] 3.9% | [5] -0.9% | [6] -21.9%

COc1ccc(N=Nc2c(C)nc(N)nc2C)cc1
inactive: [1] 2.1% | [2] 18% | [3] 8.05% | [4] -26.8% | [5] -14.3% | [6] 12.6%

C=CC(=O)OCC(C)(C)[N+](=O)[O-]
inactive: [1] 18.4% | [2] 15.7% | [3] 12.8% | [4] 2.35% | [5] -3.65% | [6] 1.55%

Cc1ccc(S(=O)(=O)NC2C(=O)c3ccccc3C(=O)C2n2cnc3ccccc32)cc1 (stereo unspecified)
inactive: [1] 14.3% | [2] 1.8% | [3] -10.9% | [4] -16.9% | [5] -14.9% | [6] -28.8%

COC(=O)c1c(C)c(C)cc(C)c1C
inactive: [1] -0.9% | [2] -13.2% | [3] -4.1% | [4] 11.7% | [5] -7.1% | [6] -9.5%

COc1ccc2nc(C)c3c(c2c1)C(=O)N(CCCN1CCN(CCCN2C(=O)c4c(C)nc5ccc(OC)cc5c4C2=O)CC1)C3=O
inactive: [1] 0.6% | [2] 9.4% | [3] -7.5% | [4] -25.4% | [5] 2.15% | [6] 36.5%

O=C(CCl)Oc1cccc([N+](=O)[O-])c1
inactive: [1] 0.6% | [2] -11.2% | [3] -7.05% | [4] -8.45% | [5] -17.5% | [6] -20.4%

C=CCc1c(Cl)nc(Cl)nc1Cl
inactive: [1] -14.8% | [2] 22.6% | [3] 10.3% | [4] -69.2% | [5] 7.1% | [6] -23.6%

COC(=O)c1cc(C(=O)OC)c(C/C(=N/NC(=O)C[N+](C)(C)C)C(=O)Nc2cccc(C(F)(F)F)c2)nc1C/C(=N/NC(=O)C[N+](C)(C)C)C(=O)Nc1cccc(C(F)(F)F)c1
inactive: [1] -14.5% | [2] -1.45% | [3] -11.6% | [4] 17.1% | [5] 11.4% | [6] -2.3%

— PubChem BioAssay (NCI)
